Some test systems named below: NCI-H23 lung; NCI-H226 lung; NCI-H322M lung; HOP-62 NSCLC; NCI-H460 lung; HOP-92 NSCLC; NCI-H522 lung; A549/ATCC NSCLC; 786-0 renal; COLO 205 colon; DU-145 prostate; K-562 leukemia; MALME-3M melanoma; MDA-MB-231 breast; RXF 393 renal; SF-268 CNS; SF-295 CNS; SF-539 CNS; UACC-257 melanoma; M14 melanoma.
Holding throughout (assay): NCI-60 one-dose screen, 48 h (100 = growth as untreated, 0 = no growth, -100 = all killed)
Settings in all cases: 10 µM unless noted

The panel holds about 83,000 compounds, 20% with a hit somewhere; the sample as a whole holds those more often.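 Single-concentration screen, 48 h exposure, 96-well plates. Endpoint: percent growth. Below 10 = active.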 Values without a mark were called inactive. Activity calls are given as the source filed them.

With `CCOc1ccc(-c2cc(C3(S(=O)(=O)c4ccc(C)cc4)CC=CC3)on2)cc1`, the growth was 73.2% in the assay with NCI-H23 lung; 47.7% with NCI-H226 lung; 96.4% with NCI-H322M lung; 85.9% in the assay on HOP-62 NSCLC; 91.1% in the assay on NCI-H460 lung; 86.1% in the assay on HOP-92 NSCLC. The growth was 70.6% with NCI-H522 lung; 92.8% with A549/ATCC NSCLC; 102% in the assay with 786-0 renal; 95.5% with COLO 205 colon; 101% in the assay on DU-145 prostate; 70.9% in the assay on K-562 leukemia. The growth in the assay with MALME-3M melanoma was 83.6%; in the assay on MDA-MB-231 breast, 91.8%; with RXF 393 renal it was 93.6%; with SF-268 CNS, 98.6%; in the assay with SF-295 CNS it was 90%; in the assay on SF-539 CNS, 98.6%. The results for the growth with UACC-257 melanoma and in the assay with M14 melanoma were 74.9% and 107%, respectively.

With `O=C1CCC(C(=O)N/N=C/c2ccc([N+](=O)[O-])cc2)N1` (stereo not given), the growth was 98.6% with NCI-H23 lung; 106% with NCI-H226 lung; 102% with NCI-H322M lung; 110% with HOP-62 NSCLC; 101% in the assay on NCI-H460 lung; 89.1% with HOP-92 NSCLC. Besides, the growth is 96.1% with NCI-H522 lung; 102% in the assay on A549/ATCC NSCLC; 95.5% with 786-0 renal; 108% with COLO 205 colon; 103% in the assay with DU-145 prostate; 103% with K-562 leukemia. For the same molecule, the growth in the assay on MALME-3M melanoma was 101%; with MDA-MB-231 breast, 109%; in the assay with RXF 393 renal, 111%; in the assay with SF-268 CNS it was 96.7%; in the assay with SF-295 CNS, 99.7%; with SF-539 CNS it was 93.7%. The growth is 106% in the assay with UACC-257 melanoma and 104% in the assay on M14 melanoma.

Regarding `CCN=c1sc2c(n1NC(=O)c1cc3ccc1CCc1ccc(cc1)CC3)C(=O)c1ccccc1C2=O`, the growth in the assay with NCI-H23 lung is -32.1% (active); in the assay with NCI-H226 lung, 73%; with NCI-H322M lung, 80.5%; with HOP-62 NSCLC, -58.6% (active); with NCI-H460 lung, 9.62% (active); in the assay on HOP-92 NSCLC, -9.79% (active). Further, the growth in the assay with NCI-H522 lung was -34.8% (active); with A549/ATCC NSCLC, -38.8% (active); with 786-0 renal, -90.4% (active); with COLO 205 colon, 42.6%; in the assay on DU-145 prostate, -91.4% (active); in the assay with K-562 leukemia, -28.5% (active). For the same molecule, the growth in the assay with MALME-3M melanoma was -87.4% (active); in the assay on MDA-MB-231 breast it was -7.49% (active); in the assay with RXF 393 renal it was -87.2% (active); with SF-268 CNS it was -10.6% (active); with SF-295 CNS, 31%; with SF-539 CNS it was -94.4% (active). Further, the growth with UACC-257 melanoma is -90.5% (active); with M14 melanoma, -93.5% (active).

As to `CCOC(=O)c1c2c(n3ccc(NC(=O)CCN4CCCC4)cc13)C(=O)c1ncccc1C2=O`, the growth with NCI-H23 lung is -72.5% (active); in the assay on NCI-H226 lung, 63.6%; with NCI-H322M lung, -76.7% (active); in the assay with HOP-62 NSCLC, -68.5% (active); in the assay with NCI-H460 lung, -79.9% (active); in the assay on HOP-92 NSCLC it was 56.2%. Besides, the growth with NCI-H522 lung was -37% (active); in the assay with A549/ATCC NSCLC, -66.6% (active); in the assay with 786-0 renal it was -88.2% (active); in the assay with COLO 205 colon, 15.4%; in the assay with DU-145 prostate, -89.3% (active); with K-562 leukemia it was -40.3% (active). Also, the growth is 66.3% in the assay with MALME-3M melanoma; -71.2% (active) in the assay on MDA-MB-231 breast; 47.5% in the assay with RXF 393 renal; -67.8% (active) in the assay on SF-268 CNS; 32.2% with SF-295 CNS; -75.8% (active) in the assay with SF-539 CNS. Further, the growth in the assay on UACC-257 melanoma was 105%; with M14 melanoma it was 63.7%.

As to `CCCC1Cc2cc(-n3nc(C)c4c3CC(C)(C)CC4=O)cc(NC3CCC(O)CC3)c2C(=O)N1` (stereo not given), the growth was 34.5% with NCI-H23 lung; 47.7% with NCI-H226 lung; 50.5% in the assay on NCI-H322M lung; 40.1% in the assay on HOP-62 NSCLC; 18% in the assay with NCI-H460 lung; -0.467% (active) in the assay on HOP-92 NSCLC. The growth with NCI-H522 lung was 39.1%; in the assay with A549/ATCC NSCLC it was 31.6%; in the assay on 786-0 renal, 49.9%; with COLO 205 colon, 14%; in the assay on DU-145 prostate it was 53.7%; in the assay on K-562 leukemia, 14.3%. For the same molecule, the growth in the assay on MALME-3M melanoma is 12.3%; with MDA-MB-231 breast, -15.1% (active); with RXF 393 renal it was 65.3%; with SF-268 CNS, 65.3%; in the assay on SF-295 CNS, 21%; with SF-539 CNS, 34.4%. For the same molecule, the growth is 37.1% in the assay on UACC-257 melanoma and 33.7% with M14 melanoma.

Consider `CNC1=C(Br)C(=O)c2c(C(=O)OC)c(C)nc(C)c2C1=O`, for which the growth with NCI-H23 lung was 31.8%; in the assay with NCI-H226 lung, 86.3%; in the assay on NCI-H322M lung it was 81.5%; with HOP-62 NSCLC, 99.9%; in the assay on NCI-H460 lung it was 30.4%; in the assay on HOP-92 NSCLC, 104%. Further, the growth is 64.3% in the assay on NCI-H522 lung; 58.1% in the assay with A549/ATCC NSCLC; 102% in the assay on 786-0 renal; 30.9% in the assay on COLO 205 colon; 57.9% in the assay on DU-145 prostate; 64.4% in the assay with K-562 leukemia. Moreover, the growth was -26.6% (active) in the assay on MALME-3M melanoma; 71.6% in the assay with MDA-MB-231 breast; 63.5% in the assay on RXF 393 renal; 73.5% in the assay with SF-268 CNS; 78.3% with SF-295 CNS; 82.8% in the assay with SF-539 CNS. The figures for the growth in the assay on UACC-257 melanoma and with M14 melanoma were 56.1% and 31.4%, respectively.

Regarding `CCn1c2ccccc2c2cc(C(O)c3cccc4ncccc34)ccc21` (stereo not given), the growth was -42.3% (active) with NCI-H23 lung; 23.7% in the assay on NCI-H226 lung; 34.8% with NCI-H322M lung; 32.8% in the assay on HOP-62 NSCLC; 10.1% with NCI-H460 lung; 29.3% in the assay on HOP-92 NSCLC. Also, the growth in the assay with NCI-H522 lung was 8.82% (active); in the assay on A549/ATCC NSCLC, 20.7%; with 786-0 renal it was 6.42% (active); in the assay on COLO 205 colon it was -33.9% (active); in the assay with DU-145 prostate, 8.08% (active); with K-562 leukemia it was 8.65% (active). The growth was 57.7% in the assay with MALME-3M melanoma; 24.3% in the assay on MDA-MB-231 breast; 40.6% with RXF 393 renal; 28.6% in the assay on SF-268 CNS; 18.4% with SF-295 CNS; 6.53% (active) in the assay on SF-539 CNS. The growth in the assay on UACC-257 melanoma is 70.8%; with M14 melanoma, -4.81% (active).

As for `O=C(OCC(O)C(=O)NC12CC3CC(CC(C3)C1)C2)c1cccc(Br)c1` (stereo not given), the growth in the assay on NCI-H23 lung was 103%; in the assay with NCI-H226 lung, 97.5%; in the assay with NCI-H322M lung, 102%; in the assay with HOP-62 NSCLC, 96.9%; with NCI-H460 lung it was 108%; in the assay with HOP-92 NSCLC, 90.1%. For the same molecule, the growth with NCI-H522 lung was 91.9%; in the assay on A549/ATCC NSCLC it was 91.9%; with 786-0 renal it was 102%; in the assay on COLO 205 colon, 105%; in the assay with DU-145 prostate it was 105%; with K-562 leukemia it was 89.4%. For the same molecule, the growth was 101% in the assay on MALME-3M melanoma; 92% with MDA-MB-231 breast; 110% with RXF 393 renal; 103% with SF-268 CNS; 96.9% with SF-295 CNS; 96.2% in the assay on SF-539 CNS. For the same molecule, the results for the growth in the assay with UACC-257 melanoma and in the assay on M14 melanoma were 91.1% and 95.5%, respectively.

The record behind these values is PubChem BioAssay (NCI).
